Where “and” joins values, the source holds several entries; their conditions need not be identical. Equal values may be shown once. Results filed as inconclusive are left out. The source holds several records for some structures; these can differ, active in one and inactive in another. Calls of active or inactive are those of the source. Unless noted, calls come from the whole dose curve; as a rule, active = well fitted curve in the direction sought with a large enough effect in the repeat runs; inconclusive = weak or mixed curves; inactive = no such curve, though single readings can be large; an effect the other way counts as inactive or inconclusive.

Experiment [1] can be described thus: qHTS assay to identify small molecule agonists of the androgen receptor (AR) signaling pathway in the presence of an antagonist - cell viability counter screen (AID 1259379). Note: nearly all actives have a fitted effect of over 25% in size. Note: potency is the fitted concentration of half-maximal effect. In short, it runs like this:
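Each compound was tested at 15 concentrations on MDA-kb2 cells in the presence of 3.0uM nilutamide. Viability was measured by CellTiter-Fluor fluorescence after a 16 hr incubation at 37C in a CO2-free atmosphere.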
A general note: Quantitative high-throughput screening tests each substance at several concentrations.

Experiment [2] in a line: qHTS assay to identify small molecule agonists of the estrogen receptor beta (ER-beta) signaling pathway - cell viability counter screen (AID 1259380). Note: nearly all actives have a fitted effect of over 30% in size. Note: potency is the fitted concentration of half-maximal effect. In short, it runs like this:
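Compounds dissolved in DMSO were pin-transferred onto ER-beta-UAS-bla HEK293T cells that had settled 6 hr, and exposure ran 16 hr at 37C. Following the reporter read, CellTiter-Glo luminescence after 30 min at room temperature indicated cytotoxicity.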

The nature of experiment [3]: qHTS assay to identify small molecule antagonists of the estrogen receptor beta (ER-beta) signaling pathway - cell viability counter screen (AID 1259382). Note: nearly all actives have a fitted effect of over 55% in size. Note: potency is the fitted concentration of half-maximal effect. In short, it runs like this: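 CellTiter-Glo ATP luminescence measured after the LiveBLAzer read in the same wells; ER-beta-UAS-bla HEK293T cells, 16 hr compound treatment with 1nM 17-beta-estradiol agonist at 37C, 5% CO2.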

Experiment [4] in a line: qHTS assay to identify small molecule agonists or antagonists of the thyroid stimulating hormone receptor (TSHR) signaling pathway - wild type cell line counter screen (AID 1259384; calls by dose curve). In short, it runs like this: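 Wild-type Hek293 cells, 800/well, 18 h at 37C, then compound with Ro20-1724 for 30 min RT. cAMP by HTRF (cAMP-d2/anti-cAMP cryptate), 1 h RT, fluorescence read. 15 concentrations, triplicates.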

The target in experiment [5] is Thyrotropin receptor (Homo sapiens) (UniProt P16473). The experiment in a line: qHTS assay to identify small molecule antagonists of the thyroid stimulating hormone receptor (TSHR) signaling pathway (AID 1259385; calls by dose curve; note: nearly all actives have a fitted effect of over 20% in size). An outline of the steps: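 TSHR-HEK293 cells (800/well) plated 18 h, then compounds with Ro20-1724 and TSH at 1.5 ng/mL final, 30 min at room temperature. cAMP quantified by HTRF (cAMP-d2/anti-cAMP-cryptate, 1 h); 15 concentrations in triplicate.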

A short description of experiment [6]: qHTS assay to identify small molecule agonists of the estrogen receptor alpha (ER-alpha) signaling pathway in the presence of an antagonist - cell viability counter screen (AID 1259386).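 Note: series mostly up to about 92 µM; cells exposed to compounds for 22 h at 37 °C before the viability read; nearly all actives have a fitted effect of over 30% in size.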 In short, it runs like this:
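Using estrogen-depleted VM7Luc4E2 cells, the 15-concentration compound series was applied together with 10.0nM ICI-182,780 and incubated 22hr at 37C/5% CO2. Cell viability was then scored by CellTiter-Fluor.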

The target of experiment [7] is Progesterone receptor (Homo sapiens) (UniProt P06401). The experiment in a line: qHTS assay to identify small molecule agonists of the progesterone receptor (PR) signaling pathway (AID 1346784; calls by dose curve; note: nearly all actives have a fitted effect of over 30% in size). In short, it runs like this:
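Using charcoal-stripped serum (2%) to limit endogenous steroids, PR-UAS-bla HEK 293T cells received compounds for 16 hr at 37C after 6 hr plating; beta-lactamase FRET fluorescence was recorded following 2 hr substrate loading at room temperature.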

Experiment [8] shares this target. The experiment in a line: qHTS assay to identify small molecule antagonists of the progesterone receptor (PR) signaling pathway (AID 1346795; active = well fitted inhibition curve with a large enough effect in the signal ratio in the repeat runs, not every such curve was filed as active; the % refers to the signal ratio; note: potency is the fitted concentration of half-maximal effect). An outline of the steps:
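Inhibition of R5020-induced (1 nM final) beta-lactamase reporter signal in PR-UAS-bla HEK293T cells was scored by FRET fluorescence after overnight (16 hr) compound treatment.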

The nature of experiment [9]: qHTS assay to identify small molecule antagonists of the progesterone receptor (PR) signaling pathway - cell viability counter screen (AID 1346798). Note: nearly all actives have a fitted effect of over 50% in size. Note: potency is the fitted concentration of half-maximal effect. An outline of the steps: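 ATP content as viability readout: CellTiter-Glo luminescence, 30 min room temperature, in PR-UAS-bla HEK293T cells after 16 hr compound/R5020 treatment at 37C and 5% CO2.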
Experiment [10] in a line: qHTS assay to identify small molecule agonists of the progesterone receptor (PR) signaling pathway - cell viability counter screen (AID 1346799; calls by dose curve; note: nearly all actives have a fitted effect of over 45% in size; note: potency is the fitted concentration of half-maximal effect). An outline of the steps: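 Cytotoxicity in PR-bla HEK293T cells: 16 h compound, 37C; CellTiter-Glo added post-FRET read; luminescence after 30 min RT.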
Experiment [11] in a line: qHTS assay to identify small molecule antagonists of the TGF-beta/Smad signaling pathway - cell viability counter screen (AID 1346824). Note: nearly all actives have a fitted effect of over 50% in size. An outline of the steps: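 SBE-bla HEK 293T cells, incubated overnight, then compound plus 0.25 ng/mL TGF-beta1 (stock added) for 5 hr at 37 C. Viability was read in the same wells by CellTiter-Glo luminescence after 30 min at room temperature.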

Experiment [12] can be described thus: qHTS assay to identify small molecule agonists of the TGF-beta/Smad signaling pathway - cell viability counter screen (AID 1346829). Note: top concentration of the series differs between compounds; nearly all actives have a fitted effect of over 45% in size. An outline of the steps:
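Luminescence from CellTiter-Glo, read after a 30 min room-temperature incubation, gives cell viability of SBE-bla HEK 293T cells treated 5 hr with compounds at 37 C.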

A short description of experiment [13]: qHTS assay to identify small molecule agonists of the TGF-beta/Smad signaling pathway (AID 1346859; active = well fitted activation curve with a large enough effect in the signal ratio in the repeat runs, not every such curve was filed as active; the % refers to the signal ratio; note: series mostly up to about 77 µM). In short, it runs like this: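 Stable Smad binding element-beta-lactamase HEK 293T cells; 5 hr compound exposure at 37 C under 5% CO2; 2 hr room-temperature substrate step; fluorescence excited at 405 nm, collected at 460 nm and 530 nm.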
The target in experiment [14] is Thyrotropin-releasing hormone receptor (Homo sapiens) (UniProt P34981). The experiment in a line: qHTS assay to identify small molecule antagonists of the thyrotropin-releasing hormone receptor (TRHR) signaling pathway (AID 1346877; active = well fitted inhibition curve with a large enough effect in the repeat runs, not every such curve was filed as active; note: series mostly up to about 51 µM). In short, it runs like this: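 Calcium signal in dye-loaded TRHR/HEK293 cells; compounds added 5 min before TRH (1 nM final); fluorescence monitored 3 min at 1 s steps.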

The target is the same in experiment [15]. The experiment in a line: qHTS assay to identify small molecule agonists of the thyrotropin-releasing hormone receptor (TRHR) signaling pathway (AID 1346891; calls by dose curve;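 note: HEK293 cells expressing TRHR with calcium dye readout; series mostly up to about 58 µM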). In short, it runs like this: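 In 1536-format, 1500 TRHR-Hek293 cells per well grew 18 h, took up calcium dye for 2 h at 37 °C, received compound, and were read kinetically; 15-point titrations, triplicates.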

The nature of experiment [16]: Human pregnane X receptor (PXR) small molecule agonists, qHTS cell viability counter screen (AID 1346977). Note: nearly all actives have a fitted effect of over 50% in size. Note: potency is the fitted concentration of half-maximal effect. In short, it runs like this: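 Readout is CellTiter-Fluor fluorescence from PXR-Luc HepG2 cells. Plated cells rested 5hr, then were treated with compounds for 24hr at 37C and 5% CO2, with reagent present during the last hour.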
Experiment [17] addresses Estrogen receptor beta (Homo sapiens) (UniProt Q92731). The experiment in a line: qHTS assay to identify small molecule agonists of the estrogen receptor beta (ER-beta) signaling pathway (AID 1259377; active = well fitted activation curve with a large enough effect in the signal ratio in the repeat runs, not every such curve was filed as active; the % refers to the signal ratio). In short, it runs like this:
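In HEK293T cells bearing a UAS-beta-lactamase reporter under ER-beta control, DMSO-delivered compounds were incubated for 16 hr at 37C. Activity was detected as fluorescence 2 hours after LiveBLAzer B/G FRET substrate addition.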

Experiment [18] has the same target. The experiment in a line: qHTS assay to identify small molecule antagonists of the estrogen receptor beta (ER-beta) signaling pathway (AID 1259378; active = well fitted inhibition curve with a large enough effect in the signal ratio in the repeat runs, not every such curve was filed as active; the % refers to the signal ratio). In short, it runs like this:
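ER-beta-UAS-bla HEK293T cells in 2% charcoal-stripped FBS medium treated with compound plus 1nM final 17-beta-estradiol for 16 hr at 37C. Beta-lactamase reporter read by FRET substrate fluorescence after 2 hours at room temperature.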

Experiment [19] deals with Estrogen receptor (Homo sapiens) (UniProt P03372). The experiment in a line: qHTS assay to identify small molecule agonists of the estrogen receptor alpha (ER-alpha) signaling pathway in the presence of an antagonist (AID 1259383; calls by dose curve; note: top concentration of the series differs between compounds; nearly all actives have a fitted effect of over 15% in size). In short, it runs like this:
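Luminescent ERE-luciferase reporter, VM7Luc4E2 cells (endogenous ER-alpha); 10.0nM ICI-182,780 final; 15-point compound titration; 22hr at 37C; ONE-Glo, 30min RT.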

Chain of Estrogen receptor (Homo sapiens) (P03372 whole entry, looked up): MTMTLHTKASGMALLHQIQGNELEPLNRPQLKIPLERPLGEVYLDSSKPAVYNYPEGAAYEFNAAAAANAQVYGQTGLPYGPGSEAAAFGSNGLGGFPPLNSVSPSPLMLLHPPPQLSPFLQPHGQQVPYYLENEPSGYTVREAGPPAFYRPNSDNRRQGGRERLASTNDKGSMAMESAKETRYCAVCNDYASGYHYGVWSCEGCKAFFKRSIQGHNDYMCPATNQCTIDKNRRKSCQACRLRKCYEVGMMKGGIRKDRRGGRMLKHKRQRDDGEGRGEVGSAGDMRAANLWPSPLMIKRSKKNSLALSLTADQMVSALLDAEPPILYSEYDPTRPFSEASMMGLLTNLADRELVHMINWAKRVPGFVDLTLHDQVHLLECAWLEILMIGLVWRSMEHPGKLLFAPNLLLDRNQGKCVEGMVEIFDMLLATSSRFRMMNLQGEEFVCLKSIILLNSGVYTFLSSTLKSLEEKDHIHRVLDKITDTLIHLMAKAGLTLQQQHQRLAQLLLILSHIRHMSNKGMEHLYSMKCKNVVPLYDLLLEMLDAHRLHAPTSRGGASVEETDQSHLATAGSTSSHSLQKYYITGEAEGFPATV
Chain of Thyrotropin receptor (Homo sapiens) (P16473 whole entry, looked up): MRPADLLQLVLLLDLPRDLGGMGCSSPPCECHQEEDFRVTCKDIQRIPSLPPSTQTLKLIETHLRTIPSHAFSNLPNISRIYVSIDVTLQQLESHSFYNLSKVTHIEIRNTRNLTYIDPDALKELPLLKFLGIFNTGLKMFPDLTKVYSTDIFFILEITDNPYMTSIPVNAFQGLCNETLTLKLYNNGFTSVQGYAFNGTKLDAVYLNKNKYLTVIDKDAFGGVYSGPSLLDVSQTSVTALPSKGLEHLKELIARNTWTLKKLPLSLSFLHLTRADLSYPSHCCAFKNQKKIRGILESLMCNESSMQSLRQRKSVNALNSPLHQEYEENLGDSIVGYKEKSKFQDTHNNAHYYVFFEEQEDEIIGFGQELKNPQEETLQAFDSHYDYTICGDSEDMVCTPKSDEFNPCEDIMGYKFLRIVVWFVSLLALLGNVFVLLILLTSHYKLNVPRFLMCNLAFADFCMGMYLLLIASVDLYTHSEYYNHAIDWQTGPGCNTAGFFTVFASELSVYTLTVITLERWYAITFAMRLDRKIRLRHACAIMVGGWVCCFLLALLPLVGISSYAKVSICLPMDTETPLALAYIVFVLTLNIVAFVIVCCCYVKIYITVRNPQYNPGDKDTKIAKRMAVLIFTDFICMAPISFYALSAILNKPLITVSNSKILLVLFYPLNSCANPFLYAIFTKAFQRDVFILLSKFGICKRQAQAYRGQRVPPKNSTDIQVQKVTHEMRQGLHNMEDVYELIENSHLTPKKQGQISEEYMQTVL
Chain of Thyrotropin-releasing hormone receptor (Homo sapiens) (P34981 whole entry, looked up): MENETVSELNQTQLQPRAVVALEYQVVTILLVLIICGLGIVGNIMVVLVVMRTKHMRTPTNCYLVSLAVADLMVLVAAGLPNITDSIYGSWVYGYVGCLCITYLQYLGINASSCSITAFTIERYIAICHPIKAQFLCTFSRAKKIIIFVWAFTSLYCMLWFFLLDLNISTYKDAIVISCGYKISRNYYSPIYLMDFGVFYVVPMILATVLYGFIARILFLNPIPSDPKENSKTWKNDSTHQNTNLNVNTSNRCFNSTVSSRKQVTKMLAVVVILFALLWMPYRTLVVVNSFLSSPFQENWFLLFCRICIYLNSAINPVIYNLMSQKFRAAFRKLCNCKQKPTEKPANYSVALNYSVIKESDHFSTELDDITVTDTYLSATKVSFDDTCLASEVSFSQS
Chain of Estrogen receptor beta (Homo sapiens) (Q92731 whole entry, looked up): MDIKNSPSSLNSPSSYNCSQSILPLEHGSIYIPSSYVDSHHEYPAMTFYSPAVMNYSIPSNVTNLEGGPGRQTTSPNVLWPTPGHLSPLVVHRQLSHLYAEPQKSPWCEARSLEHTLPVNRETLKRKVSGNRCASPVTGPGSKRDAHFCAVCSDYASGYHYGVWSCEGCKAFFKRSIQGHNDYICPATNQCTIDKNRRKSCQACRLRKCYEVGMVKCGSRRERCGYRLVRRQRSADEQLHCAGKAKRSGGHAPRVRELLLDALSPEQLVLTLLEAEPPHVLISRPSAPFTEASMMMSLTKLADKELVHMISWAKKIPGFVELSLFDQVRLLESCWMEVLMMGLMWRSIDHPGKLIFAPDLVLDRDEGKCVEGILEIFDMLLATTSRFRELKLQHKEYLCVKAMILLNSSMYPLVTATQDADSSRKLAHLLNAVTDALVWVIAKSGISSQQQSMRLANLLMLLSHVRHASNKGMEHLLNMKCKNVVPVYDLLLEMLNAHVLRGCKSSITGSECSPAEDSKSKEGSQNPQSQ
Chain of Progesterone receptor (Homo sapiens) (P06401 whole entry, looked up): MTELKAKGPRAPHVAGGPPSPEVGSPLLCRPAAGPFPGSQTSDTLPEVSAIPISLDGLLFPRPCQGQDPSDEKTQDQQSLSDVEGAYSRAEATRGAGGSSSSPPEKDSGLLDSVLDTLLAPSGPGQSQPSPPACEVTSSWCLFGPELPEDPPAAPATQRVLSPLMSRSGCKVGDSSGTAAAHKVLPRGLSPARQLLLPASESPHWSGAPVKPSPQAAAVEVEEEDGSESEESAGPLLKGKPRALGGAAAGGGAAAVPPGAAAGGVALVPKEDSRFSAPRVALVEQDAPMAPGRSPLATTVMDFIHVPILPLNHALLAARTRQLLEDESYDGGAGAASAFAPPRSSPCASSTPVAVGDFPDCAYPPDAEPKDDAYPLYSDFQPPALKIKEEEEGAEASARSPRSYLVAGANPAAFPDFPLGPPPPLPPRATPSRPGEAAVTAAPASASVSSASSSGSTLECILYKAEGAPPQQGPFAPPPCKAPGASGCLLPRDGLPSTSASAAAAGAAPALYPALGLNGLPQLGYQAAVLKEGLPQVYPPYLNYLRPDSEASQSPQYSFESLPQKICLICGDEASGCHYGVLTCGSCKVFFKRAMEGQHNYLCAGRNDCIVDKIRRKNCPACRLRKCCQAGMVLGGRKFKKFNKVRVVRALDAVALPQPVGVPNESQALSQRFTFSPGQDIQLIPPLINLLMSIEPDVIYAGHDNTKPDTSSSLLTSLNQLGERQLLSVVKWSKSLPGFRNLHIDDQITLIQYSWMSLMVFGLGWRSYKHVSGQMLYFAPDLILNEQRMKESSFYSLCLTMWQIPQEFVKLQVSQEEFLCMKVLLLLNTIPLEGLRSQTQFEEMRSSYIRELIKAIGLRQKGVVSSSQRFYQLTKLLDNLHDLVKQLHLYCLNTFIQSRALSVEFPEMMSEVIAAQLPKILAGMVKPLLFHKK

Regarding `Nc1ccccc1`, the Potency entry in experiment [1], in experiment [2], in experiment [3], in [4], in experiment [5] and in experiment [6] was “inactive” throughout. Further, the Potency entry in experiment [7], in [8], in [9], in experiment [10], in experiment [11] and in experiment [12] was “inactive” each time. Moreover, the Potency result in experiment [13], in experiment [14], in experiment [15] and in experiment [16] was “inactive” each time.

With `C=CCOC(Cn1ccnc1)c1ccc(Cl)cc1Cl` (stereo not drawn), the Potency in experiment [1] was 61.3 µM (active) and inactive; in experiment [2], 27.4 µM (active) and 24.3 µM (active); in experiment [3], 30.7 µM (active) and inactive; in experiment [8], 6.13 µM (active) and 6.68 µM (active); in [9], 24.4 µM (active) and 15.4 µM (active) and 11.9 µM (active); in experiment [10], 27.4 µM (active) and 21.7 µM (active) and 18.8 µM (active). In [16], the Potency was 48.6 µM (active). Moreover, the Potency result in experiment [4], in experiment [5], in experiment [6], in experiment [7], in experiment [11] and in experiment [12] was “inactive” each time. Moreover, the Potency result in [13], in experiment [14] and in [15] was “inactive” each time.

For `Nc1ccc(-c2ccc(N)cc2)cc1`, the outcome in experiment [17] was inactive. For the same molecule, the Potency result in experiment [18], in [1], in experiment [2], in experiment [3], in experiment [19] and in experiment [4] was “inactive” each time. The Potency result in [6], in [7], in experiment [8], in experiment [9], in experiment [10] and in [11] was “inactive” in each case. Moreover, the Potency result in experiment [12], in [13], in experiment [14], in experiment [15] and in experiment [16] was “inactive” in each case.

As to `Oc1ccccc1-c1ccccc1`, the Potency entry in [1], in experiment [2], in experiment [3], in experiment [19], in [6] and in experiment [7] was “inactive” throughout. The Potency entry in [8], in [9], in experiment [10], in [11], in [12] and in experiment [13] was “inactive” throughout. In addition, the Potency result in [14], in experiment [15] and in experiment [16] was “inactive” in each case.

As for `CCCC[n+]1ccccc1`, the Potency result in experiment [1], in experiment [2], in experiment [3], in experiment [4], in experiment [5] and in experiment [6] was “inactive” throughout. Also, the Potency result in experiment [7], in experiment [8], in experiment [9], in experiment [10], in experiment [11] and in experiment [12] was “inactive” in each case. Also, the Potency entry in [13] and in experiment [16] was “inactive” throughout.

Take `O=[N+]([O-])c1ccccc1O`: in [17], the molecule was called inactive. Also, the Potency result in experiment [18], in experiment [1], in experiment [2], in experiment [3], in [6] and in [7] was “inactive” each time. Further, the Potency result in [8], in experiment [9], in [10], in experiment [11], in experiment [12] and in experiment [13] was “inactive” in each case. Further, the Potency entry in experiment [14], in experiment [15] and in [16] was “inactive” each time.

As to `CNC`, the Potency entry in [1], in [2], in experiment [3], in experiment [6], in experiment [7] and in experiment [8] was “inactive” each time. Further, the Potency entry in [9], in experiment [10], in experiment [11], in [12], in [13] and in experiment [14] was “inactive” in each case. In addition, the Potency result in experiment [15] and in [16] was “inactive” each time.

In the case of `N#CS`, the Potency result in [1], in experiment [2], in experiment [3], in experiment [6], in experiment [7] and in [8] was “inactive” throughout. In addition, the Potency entry in [9], in [10], in experiment [11], in [12], in experiment [13] and in experiment [14] was “inactive” each time. The Potency entry in [15] and in experiment [16] was “inactive” each time.

(Values after PubChem BioAssay (Tox21).)
